# Compounds with a hit are over-represented: about 3.1% of the library has one in this group of screens.
# VDR inhibitor – Inhibitors of the vitamin D receptor (VDR): qHTS; Vitamin D3 receptor (Homo sapiens), P11473; VDR-SRC2-3 peptide fluorescence polarization, 2 h; Potency, µM, for inactives: max response, negative = inhibition, most hits filed as inhibitors; 0.93% of 400,000 active; AID 504847, 2011; note: potency is the fitted concentration of half-maximal effect; % is set by controls: 0 for no effect and ±100 for the full control effect
#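 VDR–SRC2-3 interaction, FP format. Cmpds 23 nl via pintool, brief spin, 2 h ambient incubation.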
# Vif-APOBEC3G blk – qHTS for Inhibitors of Vif-A3G Interactions: qHTS; DNA dC->dU-editing enzyme APOBEC-3G (Homo sapiens), Q9HC16; HeLa A3G-eYFP + Vif (tagged APOBEC3G with the HIV-1 protein that degrades it), YFP fluorescence, overnight; Potency, µM (titrated, usually from 46.1 µM), for inactives: top-dose activity, negative = active, usual class: inhibitors; 0.076% of 410,000 active; AID 602310, 2012; note: potency is the fitted concentration of half-maximal effect; % is set by controls: 0 for no effect and ±100 for the full control effect; nearly all actives have a fitted effect of over 60% in size
#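 HeLa cells stably expressing Vif and C-terminally eYFP-tagged A3G, seeded overnight at 37 deg C, then exposed to compound by pintool overnight at 37 deg C. Rise in yellow fluorescence (Ex 488/Em 500-530, Acumen) marks blocked Vif-driven A3G degradation.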
# Vif-A3F inh – qHTS for Inhibitors of Vif-A3F Interactions: qHTS; HeLa A3F-eYFP + Vif (tagged APOBEC3F with the HIV-1 protein that degrades it), YFP fluorescence increase; Potency, µM (series often up to 46.1 µM), without a hit: at the highest dose activity, negative = active; 0.2% of 390,000 active; AID 602313, 2012; note: potency is the fitted concentration of half-maximal effect; % of control where 0% means no effect; nearly all actives have a fitted effect of over 65% in size
#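 HeLa cells stably expressing Vif plus C-terminally eYFP-tagged A3F were seeded, incubated overnight at 37 deg C, dosed with compound, incubated overnight again at 37 deg C. Yellow fluorescence (Ex 488/Em 500-530) reported blocked Vif-mediated A3F-eYFP degradation.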
# TSHR antag – Antagonists of the Thyroid Stimulating Hormone Receptor: HTS campaign; Thyrotropin receptor (Homo sapiens), P16473; TSHR-expressing cells, TSH-stimulated cAMP HTRF, 2 h; hits give low values; activity change, negative = inhibition, % at 11.5 µM; 0.2% of 330,000 active;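 active = activity change below a set negative limit, meaning inhibition stronger than a set level, cut at about -70% in these data; inconclusive = activity change between two set negative limits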; note: % is set by controls: 0 for no effect and ±100 for the full control effect
# Target sequence (P16473 whole entry, looked up): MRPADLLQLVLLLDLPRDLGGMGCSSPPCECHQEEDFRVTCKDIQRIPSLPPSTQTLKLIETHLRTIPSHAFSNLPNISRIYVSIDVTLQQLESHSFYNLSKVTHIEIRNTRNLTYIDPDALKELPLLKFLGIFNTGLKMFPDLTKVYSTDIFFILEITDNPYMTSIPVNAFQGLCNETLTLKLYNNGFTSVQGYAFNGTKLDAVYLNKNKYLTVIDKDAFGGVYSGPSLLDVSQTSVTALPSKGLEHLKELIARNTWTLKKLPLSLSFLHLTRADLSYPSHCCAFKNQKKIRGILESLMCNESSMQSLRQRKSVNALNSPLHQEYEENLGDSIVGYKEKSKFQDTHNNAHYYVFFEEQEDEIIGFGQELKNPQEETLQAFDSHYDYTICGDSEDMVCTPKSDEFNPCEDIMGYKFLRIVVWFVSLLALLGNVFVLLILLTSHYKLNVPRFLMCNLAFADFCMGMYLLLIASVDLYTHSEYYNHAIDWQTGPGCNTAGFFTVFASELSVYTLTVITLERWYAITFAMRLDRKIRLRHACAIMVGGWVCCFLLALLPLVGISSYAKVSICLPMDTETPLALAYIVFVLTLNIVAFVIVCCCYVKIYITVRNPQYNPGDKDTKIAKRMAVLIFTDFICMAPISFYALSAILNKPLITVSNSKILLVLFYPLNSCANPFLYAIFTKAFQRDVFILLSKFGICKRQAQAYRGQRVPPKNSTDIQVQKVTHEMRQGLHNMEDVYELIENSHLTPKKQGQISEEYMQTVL
#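 TSHR-expressing cells were treated with compounds, then stimulated with TSH at EC80 (4nM final) for 2 hours at 37 deg C. Cellular cAMP was measured by HTRF competition between lysate cAMP and cAMP-d2 for a cryptate-labelled anti-cAMP antibody.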
# PLK1 PBD inh – qHTS for Inhibitors of PLK1-PDB (polo-like kinase 1 - polo-box domain): Primary Screen; Potency, µM, for the others: max response, negative = inhibition, usual class: inhibitors; AID 720504, 2013; 2.8% of 360,000 active; Plk1 PBD binding of FITC phosphopeptide, fluorescence polarization; Serine/threonine-protein kinase PLK1 (Homo sapiens), P53350; note: potency is the fitted concentration of half-maximal effect; series mostly up to about 57 µM; % is set by controls: 0 for no effect and ±100 for the full control effect; nearly all actives have a fitted effect of over 65% in size
# An asterisk follows results filed as active; ? = inconclusive; . = no result shown; ! = a repeat was not active. Unless noted, calls come from the whole dose curve; as a rule, active = well fitted curve in the direction sought with a large enough effect; inconclusive = small, poorly fitted or top-dose-only effect, or another doubt; inactive = no such curve, though single readings can be large; an effect the other way counts as inactive or inconclusive.
SMILES,VDR inhibitor,Vif-APOBEC3G blk,Vif-A3F inh,TSHR antag,PLK1 PBD inh
O=C(O)CCC1NCC2CC1CN1CCCCC21 (configuration not stated),0%,.,.,.,.
COc1ccc(OCCOc2cccc(C=C3C(=O)NC(=O)NC3=O)c2)cc1,.,.,.,-9,.
C[C@]1(C(=O)O)CCC[C@]2(C)c3cc(O)ccc3CC[C@@H]12,-25%,.,.,.,.
Cc1cccc(-n2c(/C=C/c3ccc([N+](=O)[O-])o3)nc3ccccc3c2=O)c1,8%,?,8.9µM*,-1,18%
CC(C)C1C(=O)N2CCC[C@H]2[C@]2(O)O[C@](NC(=O)[C@@H]3C=C4c5cccc6[nH]cc(c56)C[C@H]4N(C)C3)(C(C)C)C(=O)N12 (some centres not stated),45µM*,.,.,.,.
CC1(C)OC1COc1c2occc2cc2ccc(=O)oc12 (configuration not stated),-2%,-8%,-1%,-3,2%
O=C1NC(=O)C(=O)C(=O)N1,3.2µM*,.,.,.,.
O=C(/C=C\c1ccc(Cl)cc1)N[C@@]12CCC(=O)[C@@H]3Oc4c(O)ccc5c4[C@@]31CCN(CC1CC1)[C@@H]2C5,13%,.,.,.,.
Oc1cc[c]([Hg][Cl])cc1,4µM*,.,.,.,.
COC(=O)C1=C(c2ccc(F)cc2OCc2ccccc2)C[C@@H]2CC[C@H]1N2C(=O)NCc1cccc(F)c1,?,-11%,2%,-27,21µM*
O=C1NC(=O)N(c2ccc3c(c2)OCO3)C(=O)/C1=C\c1ccc(N2CCCCC2)o1,-12%,-15%,4.5µM*,-3,79%
O=C1NC(=S)NC(=O)C1=Cc1c(Cl)cccc1Cl,16µM*,-5%,1%,.,4.7µM*
Cc1ccccc1-n1c(O)c(/C=C/C=Nc2ccccc2)c(=O)[nH]c1=O,7%,0%,20µM*,8,74%
Cc1cccc(-n2c(/C=C/c3c(C)[nH]c4ccccc34)nc3ccccc3c2=O)c1,-10%,-10%,10µM*,.,.
Cc1ccc2c(c1)Cc1c(C(=O)NN3CCCCC3)nn(-c3ccc(Cl)cc3Cl)c1-2,0%,.,.,.,.
O=[N+]([O-])C(Br)(CO)CO,5.6µM*,.,.,.,.
C=CCc1cccc(C=Nc2c[nH]c(=O)[nH]c2=O)c1O,-21%,1%,12%,3,27µM*
C=CCc1c(C)[nH]c(=S)c(C#N)c1C,?,-3%,-13%,-8,24µM*
OCC(O)Cc1ccc2c(c1)OCO2 (configuration not stated),-1%,.,.,.,.
Cc1ccc(-n2c(O)c(/C=C3/C(c4ccccc4)=Nc4ccccc43)c(=O)[nH]c2=O)cc1,-24%,?,2%,13,8.4µM*
CN1C(=O)C(=Cc2ccc(N3CCOCC3)o2)C(=O)N(C)C1=O,0%,-10%,11µM*,9,106%
CCOc1ccc(N2C(=O)NC(=O)/C(=C/c3cnc(SC)nc3)C2=O)cc1,40µM*,2%,-20%,-1,11µM*
CCCCCCCCCCCCCCCCOC[C@@H](O)COP(=O)([O-])OCC[N+](C)(C)C,5%,.,.,.,.
CCCOc1ccc2[nH]cc(C3=CCNCC3)c2n1,-27%,.,.,.,.
C[C@H]1[C@@H](O)[C@@H](C)/C=C\C=CCC\C=C/C=C\C=C/C=C[C@@H](O[C@H]2O[C@@H](C)[C@@H](O)[C@@H](N)[C@@H]2O)C[C@@H]2O[C@@](O)(C[C@@H](O)[C@H]2C(=O)O)C[C@@H](O)[C@@H](O)CC[C@@H](O)C[C@@H](O)C[C@@H](O)CC(=O)O[C@H]1C,-1%,.,.,.,.
SMILES,VDR inhibitor,Vif-APOBEC3G blk,Vif-A3F inh,TSHR antag,PLK1 PBD inh
CCOC(=O)[C@]12Cc3c(cc(OC)c(OC)c3OC)[C@H]1N(Cc1ccccc1)C(=O)c1ccccc12,-8%,-9%,-4%,.,-3%
C[C@@H]1O[C@H](O[C@@H]2CC[C@@]3(C=O)[C@H]4CC[C@@]5(C)[C@@H](C6=CC(=O)OC6)CC[C@@]5(O)[C@@H]4CC[C@]3(O)C2)C[C@H](O)[C@@H]1O,-11%,.,.,.,.
O=C1NC(=O)N(Cc2ccccc2)C(=O)/C1=C\N1CCCc2ccccc21,35µM*,?,-23%,-12,-20%
NCCCNCCCCNCCCNC(=O)Cc1ccc(O)cc1,2%,.,.,.,.
COc1ccc(/C=C2/C(=O)NC(=O)N(c3ccc(C)c(C)c3)C2=O)cc1CN1C(=O)c2ccccc2C1=O,50µM*,-23%,-12%,2,4.2µM*
C/C(=N\NC(N)=O)c1c(O)n(C)c(=O)n(C)c1=O,-10%,-1%,-5%,-2,30µM*
O=c1[nH]c(=S)[nH]c(O)c1N=Nc1cc(S(=O)(=O)Nc2ccc(Cl)cc2)ccc1Cl,27%,0%,-5%,-37,30µM*
O=C(CCN1CC2CCC(CC2)C1)c1cccs1,45µM*,-1%,7%,.,24µM*
Cc1cc(/C=C2\C(=O)NC(=O)N(c3ccc(Cl)cc3)C2=O)c(C)n1C,-6%,-1%,-9%,12,-9%
Cc1[nH]n(-c2ccccc2)c(=O)c1C(C[N+](=O)[O-])c1ccccc1Cl (configuration not stated),-20%,-9%,2%,-1,15µM*
CC1C(=O)OC2C1CC[C@@]1(C)C=CC(=O)[C@@]3(C)O[C@@]213 (some centres not stated),18%,.,.,.,.
CCOC(=O)[C@]12Cc3cc(C)ccc3[C@H]1N(C)C(=O)c1ccccc12,.,.,.,.,-17%
CC(C)c1cc2c(c(O)c1O)[C@@]1(C(=O)O)CCCC(C)(C)[C@@H]1CC2,20µM*,.,.,.,.
CCN1C(=O)C(=Cc2cc(C)n(C3CC3)c2C)C(=O)N(CC)C1=S,6%,2%,-5%,2,10%
Oc1ccc(/C=N/NP(=S)(c2ccccc2)c2ccccc2)cc1,-29%,0%,1%,-2,24µM*
C=CCc1cc(C=C2C(=O)NC(=O)NC2=O)cc(OC)c1OCc1ccc(C(=O)O)cc1,89µM*,0%,3%,6,12µM*
CCCCCNc1c(C(=O)OCC)c(=O)[nH]c2ccccc12,-18%,1%,.,-24,27µM*
